Measured values as given in PubChem BioAssay AID1159580 (chemical genetic matrix, 2015).
Hit rate of the full screen: of about 5,500 compounds, about 2,000 (36%) were called active. Another 18% or so got no clear call; they are omitted. No stated cut-off is given here; in the data, active means normalized growth mostly below about 0.91 (no sharp cut-off); inconclusive means no clear call, values can overlap the other calls; inactive means mostly above about 0.92. The list shows a part of the results.

Assay: chemical genetic growth profiling, strain panel (AID 1159580);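 further: tested at 20 µM; growth read once vehicle control cultures reached saturation at 30 °C; 1 = growth at the plate median or of vehicle wells; lower values mean less growth of the strain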
Settings: S. cerevisiae deletion strains, growth OD
[1] = locus YAL013W, strain DEP1, hits give low values
[2] = locus YDR150W, strain NUM1, hits give low values
[3] = locus YGR078C, strain PAC10, hits give low values

Measured: normalized growth

Oc1cc(O)c2c(c1)OC(c1ccc(O)c(O)c1)C(O)C2 (configuration not stated)
inactive: [1] 1 | locus YAL040C, strain CLN3, hits give low values 1.01 | locus YCL061C, strain MRC1 (second series), hits give low values 1 | [2] 1.01 | locus YER002W, strain NOP16, hits give low values 1.03 | [3] 1.01 | locus YMR263W, strain SAP30, hits give low values 1 | locus YNL153C, strain GIM3, hits give low values 1.03 | locus YNL175C, strain NOP13, hits give low values 1.02 | locus YNL197C, strain WHI3, hits give low values 1.01 | locus YNL224C, strain SQS1, hits give low values 1.01 | locus YOR083W, strain WHI5 (second series), hits give low values 1.02

Oc1cc(O)c2c(c1)OC(c1cc(O)c(O)c(O)c1)C(O)C2c1c(O)cc(O)c2c1OC(c1cc(O)c(O)c(O)c1)C(O)C2c1c(O)cc(O)c2c1OC(c1cc(O)c(O)c(O)c1)C(O)C2 (configuration not stated)
inactive: [1] 0.977 | locus YBR021W, strain FUR4, hits give low values 1.02 | locus YBR229C, strain ROT2, hits give low values 0.992 | locus YCL029C, strain bik1, hits give low values 0.999 | locus YDL035C, strain GPR1, hits give low values 0.889 | locus YDL074C, strain BRE1, hits give low values 0.846 | locus YDL101C, strain DUN1, hits give low values 0.913 | locus YDL134C, strain PPH21, hits give low values 0.937 | locus YDL185W, strain tfp1, hits give low values 0.973 | locus YDL192W, strain arf1, hits give low values 0.948 | locus YDR101C, strain arx1, hits give low values 1.03 | [2] 0.964 | locus YDR162C, strain NBP2, hits give low values 0.84 | locus YDR318W, strain mcm21, hits give low values 0.973 | locus YDR388W, hits give low values 1 | locus YDR502C, strain sam2, hits give low values 0.979 | locus YEL061C, strain CIN8, hits give low values 0.933 | locus YER110C, hits give low values 1.02 | locus YER155C, strain BEM2, hits give low values 1.02 | locus YER167W, strain BCK2, hits give low values 1.02 | locus YGL078C, strain dbp3, hits give low values 1.02 | locus YGL086W, strain mad1, hits give low values 0.964 | locus YGL248W, strain PDE1, hits give low values 0.911 | [3] 0.918 | locus YGR135W, strain pre9, hits give low values 0.912 | locus YGR252W, strain gcn5, hits give low values 0.963 | locus YHR030C, strain SLT2, hits give low values 0.972 | locus YHR079C, strain IRE1 (second series), hits give low values 1.04 | locus YHR094C, strain hxt1, hits give low values 1.02 | locus YHR200W, strain rpn10, hits give low values 0.98 | locus YIL066C, strain RNR3, hits give low values 0.919 | locus YIL073C, strain SPO22, hits give low values 0.9 | locus YIL125W, strain kgd1, hits give low values 1.02 | locus YIR030C, strain dcg1, hits give low values 1 | locus YJL095W, strain BCK1, hits give low values 0.845 | locus YJL134W, strain LCB3, hits give low values 0.99 | locus YJL168C, strain set2, hits give low values 1 | locus YJR043C, strain POL32, hits give low values 0.857 | locus YKL068W, hits give low values 1.02 | locus YKL085W, strain MDH1 (second series), hits give low values 1.01 | locus YKL085W, strain MDH1, hits give low values 1.01 | locus YKL190W, strain CNB1, hits give low values 0.961 | locus YKR001C, strain vps1, hits give low values 0.982 | locus YLR039C, strain RIC1, hits give low values 0.836 | locus YLR102C, strain apc9, hits give low values 1.02 | locus YLR262C, strain YPT6, hits give low values 0.935 | locus YLR268W, strain sec22, hits give low values 0.96 | locus YLR330W, strain CHS5, hits give low values 1 | locus YLR342W, strain FKS1 (second series), hits give low values 0.919 | locus YLR371W, strain rom2, hits give low values 0.91 | locus YLR418C, strain cdc73, hits give low values 0.92 | locus YML016C, strain PPZ1, hits give low values 0.94 | locus YML032C, strain rad52, hits give low values 1 | locus YML124C, strain tub3, hits give low values 1.01 | locus YMR078C, strain ctf18, hits give low values 1.01 | locus YMR223W, strain ubp8, hits give low values 0.947 | locus YMR307W, strain GAS1, hits give low values 0.928 | locus YNL067W, strain RPL9B, hits give low values 0.917 | locus YNL233W, strain BNI4, hits give low values 0.945 | locus YNL250W, strain rad50, hits give low values 1 | locus YNL271C, strain bni1, hits give low values 0.989 | locus YNL298W, strain CLA4, hits give low values 1.01 | locus YNL307C, strain MCK1, hits give low values 1.02 | locus YNR052C, strain pop2, hits give low values 0.952 | locus YOL012C, strain htz1 0.566 | locus YOL147C, strain pex11, hits give low values 1.01 | locus YOR061W, strain CKA2, hits give low values 0.931 | locus YOR069W, strain VPS5, hits give low values 0.976 | locus YOR136W, strain idh2, hits give low values 1.02 | locus YOR144C, strain elg1, hits give low values 1 | locus YOR184W, strain ser1, hits give low values 0.968 | locus YOR316C, strain cot1, hits give low values 1.01 | locus YPL055C, strain LGE1, hits give low values 0.886 | locus YPL241C, strain CIN2, hits give low values 0.974 | locus YPR119W, strain clb2, hits give low values 1.02 | locus YPR141C, strain kar3, hits give low values 1 | locus YPR163C, strain tif3, hits give low values 1.01 | locus YPR167C, strain met16, hits give low values 0.982 | strain wtn01, hits give low values 1.01
active: locus YGR229C, strain SMI1, hits give low values 0.747 | locus YHR129C, strain ARP1, hits give low values 0.915 | locus YJL187C, strain SWE1 (second series), hits give low values 0.775 | locus YKL009W, strain mrt4, hits give low values 1.15 [resistant] | locus YLR058C, strain SHM2, hits give low values 0.835 | locus YNL322C, strain KRE1, hits give low values 0.916
